# High-throughput results from PubChem.
# TbREL1 inh: TbREL1 inhibition, primary screen | P86926 | TbREL1 RNA ligation, FRET fluorescence | inhibition, % at 9.66 µM | actives 0.49% (n = 89,000) | AID 1117264;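 active means inhibition above the mean inhibition across all screened compounds plus 3 SD, cut at about 11% in these data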;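 further: 0% = plate median of test wells and 100% = NSC42067 control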
# TbREL1 conf: TbREL1 inhibition, confirmation; shares compounds with TbREL1 inh; TbREL1 RNA ligation, FRET fluorescence; inhibition, % at 9.66 µM; actives 37% (n = 390);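 active means mean inhibition across replicates above a set limit taken from the earlier primary screen, cut at about 11% in these data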;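 further: 0% = REL1 with substrate and DMSO and 100% = REL1 plus control inhibitor NSC42067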
# The depositor's hits bear a star. The sample as a whole holds a higher share of hits than the screen did.
SMILES,TbREL1 inh,others
CC(C)(C)C(=O)Nc1nnc(SCc2cccc(F)c2)s1,5,
Cc1cc(C(=O)N/N=C/c2ccc(O)c(O)c2O)c(C)n1-c1ccccc1,1,
C#CCOCCOCCOCCNc1nc(N2CCOCC2)nc(N2CCN(C(=O)CCCCCCCCCCNC(=O)[C@@H](CCC(=O)O)n3cc(CCCCCN)nn3)CC2)n1,2,
O=Cc1cn(-c2ccccc2)nc1-c1cc2ccccc2oc1=O,6,
Cc1ccc(-n2c(SCC(=O)Nc3ccc(OCc4ccccc4)cc3)nnc2-c2ccco2)cc1,1,
CC(C)(C)c1ccc(C(=O)Nc2cc(Cl)c(Cl)cc2C(=O)O)cc1,-2,
Cc1ccc(C(=O)C2CCN(CC(=O)N3CCCC3)CC2)cc1,-1,
CCCC1CCC2(CC1)CCC2OC(=O)Nc1cccc(C(F)(F)F)c1 (stereo unspecified),12*,TbREL1 conf=8
CC(=O)c1cc(-c2ccc(Cl)c(Cl)c2)c(=O)n2c1CCC2,4,
COc1ccc(CN(C)CC(O)COC(c2ccc(OC)cc2)c2ccc(OC)cc2)cc1 (stereo unspecified),13*,TbREL1 conf=8
COc1cc2c(cc1NC(=O)CSc1nnc(-c3cnccn3)n1-c1ccc(C)cc1)oc1ccccc12,2,
O=C(NCCc1c[nH]c2ccccc12)OCc1cn(Cc2ccccc2F)nn1,0,
CC(C)c1cc(C(=O)O)c2ccccc2n1,13*,TbREL1 conf=9
CCC[C@H]1[C@@H](N(C)Cc2cccs2)CC[C@@]23CCCN2C(=O)CCC[C@@H]13,-6,
c1ccc(-c2csc(=Nc3cccnc3)n2CC2CCCO2)cc1 (stereo unspecified),0,
COC(=O)[C@]12C[C@H](CC(=O)NCCc3ccccc3OC)C(=O)N(Cc3ccccc3)C1=C[C@H](COCc1ccccc1)O[C@@H]2C,-2,
O=c1cc(N2CCN(c3ccnc4cc(Cl)ccc34)CC2)[nH]c(=O)n1C1CCCCC1,-1,
CCOC(=O)[C@]12CCCC3=C1N(CCC3)C(=O)[C@@H](CC(=O)NCCCOC)C2,4,
c1nc2nc3c(c(N4CCCC4)n2n1)CCCC3,1,
C#CCOCCOCCOCCNc1nc(N2CCN(C(=O)[C@H](CCCCN)n3cc([C@@H](N)CC(C)C)nn3)CC2)nc(N2CCN(C(=O)[C@H](Cc3cc4ccccc4[nH]3)n3cc([C@@H](N)CC(C)C)nn3)CC2)n1,20*,TbREL1 conf=13*
